Key:
Format in all cases: functional
[1] = biological target: Solute carrier family 2, facilitated glucose transporter member 1 (Homo sapiens) (UniProt P11166); assay: ST_JUDE_LEISH: Cytotoxicity at 2uM final concentration against transgenic Leishmania Mexicana promastigotes LmGLUT1 that are glucose transport deficient and complemented with the human glucose transporter GLUT1. Activity is measured by DNA content using SYBR green in vitro
[2] = biological target: Hexose transporter 1 (Plasmodium falciparum) (UniProt O97467); assay: ST_JUDE_LEISH: Cytotoxicity at 2uM final concentration against transgenic Leishmania Mexicana promastigotes LmPfHT that are glucose transport deficient and complemented with the Plasmodium falciparum hexose transporter. Activity is measured by DNA content using SYBR green in vitro
[3] = biological target: Glucose transporter (Leishmania mexicana) (UniProt O61059); assay: ST_JUDE_LEISH: Cytotoxicity at 2uM final concentration against transgenic Leishmania Mexicana promastigotes LmGT2 that are glucose transport deficient and complemented with the L. Mexicana glucose transporter 2. Activity is measured by DNA content using SYBR green in vitro

Sequence of Solute carrier family 2, facilitated glucose transporter member 1 (Homo sapiens) (P11166 whole entry): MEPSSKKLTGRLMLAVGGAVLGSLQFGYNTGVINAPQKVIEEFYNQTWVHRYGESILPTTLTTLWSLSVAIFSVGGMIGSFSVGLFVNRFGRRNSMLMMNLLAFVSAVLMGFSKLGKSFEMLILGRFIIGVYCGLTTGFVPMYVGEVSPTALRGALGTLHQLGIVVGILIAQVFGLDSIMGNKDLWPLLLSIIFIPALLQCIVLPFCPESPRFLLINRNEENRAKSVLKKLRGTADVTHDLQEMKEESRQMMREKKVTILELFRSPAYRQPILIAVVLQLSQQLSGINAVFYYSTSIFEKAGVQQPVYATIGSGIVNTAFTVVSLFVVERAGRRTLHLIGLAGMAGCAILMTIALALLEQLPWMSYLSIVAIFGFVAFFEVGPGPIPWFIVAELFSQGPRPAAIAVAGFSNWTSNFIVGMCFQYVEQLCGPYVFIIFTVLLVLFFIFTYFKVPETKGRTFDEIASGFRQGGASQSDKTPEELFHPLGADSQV

CCCOc1ccccc1C(=O)Nc1nonc1-c1ccc(OCC)c(OCC)c1
inhibition [1]: 0.74%
inhibition [2]: 0.51%
inhibition [3]: 0.93%

O=C(Nc1ccc2[nH]c(-c3ccc4nc(NC(=O)C5CCCCC5)sc4c3)nc2c1)C1CCCCC1
inhibition [1]: 0.5%
inhibition [2]: -0.34%
inhibition [3]: -1.71%

FC(F)(F)c1ccccc1OCc1cc(-c2ccncc2)c(COc2ccccc2C(F)(F)F)cc1C1=CCNCC1
inhibition [1]: 2.44%
inhibition [2]: 2.17%
inhibition [3]: 2.81%

Cc1ccc2[nH]c(C)cc(=NN=Cc3ccccc3Cl)c2c1
inhibition [1]: 2.11%
inhibition [2]: 3.39%
inhibition [3]: 0.08%

Cn1cncc1C(=O)Nc1cccc(-c2cccc(-c3nc4cc(C(F)(F)F)ccc4[nH]3)c2)c1
inhibition [1]: -1.02%
inhibition [2]: 2.87%
inhibition [3]: -0.89%

c1ccc2c(CNCCCN3CCN(CCCNCc4c5ccccc5cc5ccccc45)CC3)c3ccccc3cc2c1
inhibition [1]: 10.3%
inhibition [2]: 4%
inhibition [3]: 0.34%

O=C(CCc1ccccc1)NC(c1ccc(Cl)cc1)c1ccc2cccnc2c1O (stereo not drawn)
inhibition [1]: -0.41%
inhibition [2]: 1.91%
inhibition [3]: 3.42%

COc1ccc(-c2cccc(NC(=O)c3cccc(C#N)c3)c2)cc1CN1CCNCC1
inhibition [1]: 11%
inhibition [2]: 11.2%
inhibition [3]: 10.6%

N#Cc1ccc2c(c1)CCN(CCCn1c(-c3ccc4ccccc4c3)nc3ccncc31)CC2
inhibition [1]: 15.1%
inhibition [2]: 16.1%
inhibition [3]: 10.4%

COc1ccc2nccc(N3CCC(SCCNCc4ccc5c(n4)NC(=O)CS5)C3)c2n1 (stereo not drawn)
inhibition [1]: -1.38%
inhibition [2]: -0.72%
inhibition [3]: 0.51%

Cc1cc(C)c(C)c(S(=O)(=O)N2CCCCC(c3ccc(F)c(F)c3)=N2)c1C
inhibition [1]: 2.94%
inhibition [2]: -0.61%
inhibition [3]: 6.62%

CCc1c(C)nc(-n2nc(C)cc2NC(=O)C(CC)c2ccccc2)[nH]c1=O (stereo not drawn)
inhibition [1]: 18.6%
inhibition [2]: 7.02%
inhibition [3]: -2.05%

CCOc1ccc(C(C)NC(=O)Nc2ccccc2)cc1OCC (stereo not drawn)
inhibition [1]: 4.28%
inhibition [2]: 2.66%
inhibition [3]: 2.96%

COc1cc(SC)ccc1C(=O)N1CC(C)CC(C)C1 (stereo not drawn)
inhibition [1]: 11.1%
inhibition [2]: 11.1%
inhibition [3]: 9.2%

O=C(NCCCCN1CCC(c2ccc3c(c2OC(=O)c2ccc(NC(=O)c4ccc(Cl)cc4)cc2)CCCC3)CC1)c1ccc(NC(=O)c2ccc(Cl)cc2)cc1
inhibition [1]: 3.25%
inhibition [2]: 0.15%
inhibition [3]: 3.18%

COc1ccc2nccc([C@@H](O)CN3CCC(NCc4cc5cccnc5[nH]4)CC3)c2n1
inhibition [1]: 15.5%
inhibition [2]: 14.9%
inhibition [3]: 3.26%
